Reference: PubChem BioAssay AID504558 (Broad Institute, 2011)
Among all 350,000 compounds or so, about 2,400 (0.69%) were called active. Rule as the data show it: active = inhibition above about 41%; inconclusive = no clear call, values can overlap the other calls; inactive = below that. Shown is part of a subset that was picked to be rich in actives.

Experiment: EBV LMP1-driven NF-kappaB luciferase reporter inhibitors, primary screen, cell-based, luminescence, single point (AID 504558);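 also: 0% = neutral control wells and 100% = reference inhibitor control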
Settings: LMP1-induced NF-kappaB luciferase reporter cells, at 12.5 µM, hits give high values

Structure (SMILES) | inhibition
Cc1ccn2cc(C(=O)NC3CCN(Cc4ccccc4)CC3)nc2c1 | 5.73% (inactive)
Cc1cccc(NC(=O)COc2ccc(Br)cc2C)n1 | -11.9% (inactive)
CCC(C)Cn1c(O)cc2nn(-c3nc4ccccc4s3)c(=O)c-2c1C (stereo not drawn) | 51.8% (active)
CCc1nnc(NC(=O)c2ccc(S(=O)(=O)NC3CCCCC3)cc2)s1 | -6.69% (inactive)
O=C(c1cccs1)N1CCN(Cc2ccc3c(c2)OCO3)CC1 | 2.81% (inactive)
CC(C)CC1C(=O)N(Cc2cn(CC3CCCCC3)nn2)CCS(=O)(=O)N1Cc1ccc(-c2ccc(Cl)cc2)cc1 (stereo not drawn) | 5.31% (inactive)
C[C@@H]1CN([C@@H](C)CO)C(=O)c2c(c3ccccc3n2C)-c2ccccc2CO[C@H]1CN(C)C(=O)C1CC1 | -4.84% (inactive)
O=C(C1=C[C@H](c2ccc(C(F)(F)F)cc2)C[C@H](OCc2ccc(CO)cc2)O1)N1CCN(Cc2ccccc2)CC1 | -10.6% (inactive)
S=C(NCC1CCCO1)N1CCN(c2ccc(Cl)c(Cl)c2)CC1 (stereo not drawn) | 10% (inactive)
CCc1nnc(NC(=O)c2ccco2)s1 | -0.797% (inactive)
C[C@@H]1CN([C@@H](C)CO)C(=O)CCCn2nncc2CO[C@@H]1CN(C)S(=O)(=O)c1ccc(-c2ccccc2)cc1 | -1.13% (inactive)
Cc1ccc(-c2ccc(CN3C(C(C)C)C(=O)N(Cc4cn(CCC5OCCCO5)nn4)CCS3(=O)=O)cc2)cc1 (stereo not drawn) | 3.16% (inactive)
Cc1ccc(C(=O)NC(=S)Nc2ccc(N3CCOCC3)cc2)cc1 | 1.51% (inactive)
CC(C)(C)Nc1nc(-c2ccccn2)nc2ccccc12 | 45.7% (active)
COc1cccc(NC(=S)N(Cc2ccc(C)cc2)Cc2ccccn2)c1 | -9.16% (inactive)
CC(C)n1ncc2c(C(=O)N3CCN(Cc4cccs4)CC3)cc(C3CC3)nc21 | -5.29% (inactive)
O=C(Nc1nc2ccc([N+](=O)[O-])cc2s1)c1ccc(S(=O)(=O)N2CCCc3ccccc32)cc1 | 52.5% (active)
Cc1ccc2nc(-c3ccc(Br)cc3)cn2c1 | 63.8% (active)
CCOC(=O)C(=Cc1ccccc1)C(=O)c1ccccc1 | 31.5% (inactive)
CC(=O)Nc1ccc(C=Cc2ccc([N+](=O)[O-])cc2)cc1 | -20.1% (inactive)
CC[C@]1(C(=O)OC)[C@H]2C(=O)N(Cc3ccccc3)C(=O)[C@H]2[C@H]2CN=C(SCc3ccccc3)N21 | -0.0665% (inactive)
CC(=O)c1ccccc1NC(=O)COC(=O)C1COc2ccccc2O1 (stereo not drawn) | -0.0295% (inactive)
CC1(C)CC(=O)C=C(N2CCOCC2)C1 | 7.14% (inactive)
CNC(=O)c1csc(-c2ccccc2)n1 | 6.33% (inactive)
CCOC(=O)c1cc(-c2sc(NC(=O)c3ccccc3)nc2C)n(-c2ccc(Br)cc2)n1 | -16.6% (inactive)
COc1cc(C=NNC(=O)c2cccnc2)ccc1OC(=O)c1ccccc1F | 5.47% (inactive)
COc1ccc(-c2ccc(CN3C(CC(C)C)C(=O)N(Cc4cn(CC5CCCCC5)nn4)CCS3(=O)=O)cc2)cc1 (stereo not drawn) | 17.4% (inactive)

Structure (SMILES) | inhibition
O=C1CCCN2N=C(SCC(=O)Nc3ccc(Br)cc3)SC2=N1 | 46.9% (active)
Cc1csc(NC(=O)c2ccc(-c3ccc(Cl)cc3Cl)o2)n1 | 5.23% (inactive)
COc1ccc(CN2C[C@H]3CON(C)[C@H]3C[C@H]2c2ccc(-c3cccc(F)c3)cc2)cc1 | 6.65% (inactive)
O=C(CCc1ccc(O)cc1)NN=Cc1cc(Br)ccc1O | 6.93% (inactive)
CC(=O)NNC(=O)c1csc(Cc2c(Cl)sc3ccc(Cl)cc23)n1 | 8.06% (inactive)
O=C(c1ccccc1)N1CCN(C(=O)c2cc3nc(-c4ccccc4)cc(C(F)(F)F)n3n2)CC1 | 6.54% (inactive)
Cc1nnc(N/N=C/c2ccccn2)[nH]c1=O | 60.6% (active)
NC(=O)CSc1nnc(-c2cccc(S(=O)(=O)N3CCOCC3)c2)o1 | 1.36% (inactive)
O=C(N/N=C/c1ccccc1O)C1CCCC1 | 0.696% (inactive)
Nc1ccccc1-c1nc2ccncc2[nH]1 | 2.17% (inactive)
O=C(NN=Cc1ccccc1O)NN=Cc1ccccc1O | 33.4% (inactive)
O=C(COc1ccc(Cl)cc1Cl)N/N=C/c1ccccn1 | 19.3% (inactive)
CC1(C)CC(N2CCN(C(c3ccccc3)c3ccccc3)CC2)=CC(=[N+]2CCCCC2)C1 | 50.9% (active)
O=C(CC(CC(=O)c1ccccc1)c1ccco1)c1ccccc1 | -17.7% (inactive)
O=C(NC(Nc1nc2ccc([N+](=O)[O-])cc2s1)(C(F)(F)F)C(F)(F)F)c1ccccc1 | 56.9% (active)
C[C@@H]1CN([C@H](C)CO)S(=O)(=O)c2ccc(C#CC3CCCCC3)cc2O[C@H]1CN(C)C(=O)Cc1ccncc1 | -11.3% (inactive)
CN(C)C(CNC(=O)c1cc(Br)c(Br)s1)c1ccco1 (stereo not drawn) | -1.49% (inactive)
CCCCN1CC(C)(C)[C@H](CC(=O)Nc2ccc(Br)cc2)C1=O | 3.19% (inactive)
CN1OC[C@@H]2CN(S(=O)(=O)c3cccc(C(F)(F)F)c3)[C@H](c3ccc(-c4cc5ccccc5o4)cc3)C[C@@H]21 | 23.8% (inactive)
COc1ccc(CNc2ncnc3ccccc23)cc1 | 41.7% (active)
CSc1nnc(NC(=O)c2nc(S(=O)(=O)Cc3ccc(C)cc3)ncc2Cl)s1 | 24.2% (inactive)
CCOc1ccc(NC(=O)c2cc(C)nc3ccccc23)cc1 | -0.28% (inactive)
COc1ccc(-c2cc(C(=O)N3CCN(Cc4ccc5c(c4)OCO5)CC3)on2)cc1OC | 60.2% (active)
O=C(Cn1ccc([N+](=O)[O-])n1)NCc1cccs1 | -5.11% (inactive)
O=C(N/N=C/C=C/c1ccco1)c1cccs1 | -24.5% (inactive)
CC(C)=CCc1c(O)c(CC=C(C)C)c2occ(-c3ccc(O)cc3)c(=O)c2c1O | -4.63% (inactive)
